PubChem BioAssay AID504537 (National Center for Advancing Translational Sciences (NCATS), 2011)
Records with an inconclusive call do not appear. Activity calls are given as the source filed them. The rule behind the calls is not given here.

molecular target: Histone-lysine N-methyltransferase 2A (Homo sapiens) (UniProt Q03164); test: Inhibitor SAR for Compounds Targeting the Menin-MLL Interaction in MLL Related Leukemias: Competition With Fluorescein Labeled MLL-derived Peptide; conditions: Menin-MLL fluorescein peptide fluorescence polarization competition
Sequence (Q03164 whole entry, looked up, the tested form may be a part): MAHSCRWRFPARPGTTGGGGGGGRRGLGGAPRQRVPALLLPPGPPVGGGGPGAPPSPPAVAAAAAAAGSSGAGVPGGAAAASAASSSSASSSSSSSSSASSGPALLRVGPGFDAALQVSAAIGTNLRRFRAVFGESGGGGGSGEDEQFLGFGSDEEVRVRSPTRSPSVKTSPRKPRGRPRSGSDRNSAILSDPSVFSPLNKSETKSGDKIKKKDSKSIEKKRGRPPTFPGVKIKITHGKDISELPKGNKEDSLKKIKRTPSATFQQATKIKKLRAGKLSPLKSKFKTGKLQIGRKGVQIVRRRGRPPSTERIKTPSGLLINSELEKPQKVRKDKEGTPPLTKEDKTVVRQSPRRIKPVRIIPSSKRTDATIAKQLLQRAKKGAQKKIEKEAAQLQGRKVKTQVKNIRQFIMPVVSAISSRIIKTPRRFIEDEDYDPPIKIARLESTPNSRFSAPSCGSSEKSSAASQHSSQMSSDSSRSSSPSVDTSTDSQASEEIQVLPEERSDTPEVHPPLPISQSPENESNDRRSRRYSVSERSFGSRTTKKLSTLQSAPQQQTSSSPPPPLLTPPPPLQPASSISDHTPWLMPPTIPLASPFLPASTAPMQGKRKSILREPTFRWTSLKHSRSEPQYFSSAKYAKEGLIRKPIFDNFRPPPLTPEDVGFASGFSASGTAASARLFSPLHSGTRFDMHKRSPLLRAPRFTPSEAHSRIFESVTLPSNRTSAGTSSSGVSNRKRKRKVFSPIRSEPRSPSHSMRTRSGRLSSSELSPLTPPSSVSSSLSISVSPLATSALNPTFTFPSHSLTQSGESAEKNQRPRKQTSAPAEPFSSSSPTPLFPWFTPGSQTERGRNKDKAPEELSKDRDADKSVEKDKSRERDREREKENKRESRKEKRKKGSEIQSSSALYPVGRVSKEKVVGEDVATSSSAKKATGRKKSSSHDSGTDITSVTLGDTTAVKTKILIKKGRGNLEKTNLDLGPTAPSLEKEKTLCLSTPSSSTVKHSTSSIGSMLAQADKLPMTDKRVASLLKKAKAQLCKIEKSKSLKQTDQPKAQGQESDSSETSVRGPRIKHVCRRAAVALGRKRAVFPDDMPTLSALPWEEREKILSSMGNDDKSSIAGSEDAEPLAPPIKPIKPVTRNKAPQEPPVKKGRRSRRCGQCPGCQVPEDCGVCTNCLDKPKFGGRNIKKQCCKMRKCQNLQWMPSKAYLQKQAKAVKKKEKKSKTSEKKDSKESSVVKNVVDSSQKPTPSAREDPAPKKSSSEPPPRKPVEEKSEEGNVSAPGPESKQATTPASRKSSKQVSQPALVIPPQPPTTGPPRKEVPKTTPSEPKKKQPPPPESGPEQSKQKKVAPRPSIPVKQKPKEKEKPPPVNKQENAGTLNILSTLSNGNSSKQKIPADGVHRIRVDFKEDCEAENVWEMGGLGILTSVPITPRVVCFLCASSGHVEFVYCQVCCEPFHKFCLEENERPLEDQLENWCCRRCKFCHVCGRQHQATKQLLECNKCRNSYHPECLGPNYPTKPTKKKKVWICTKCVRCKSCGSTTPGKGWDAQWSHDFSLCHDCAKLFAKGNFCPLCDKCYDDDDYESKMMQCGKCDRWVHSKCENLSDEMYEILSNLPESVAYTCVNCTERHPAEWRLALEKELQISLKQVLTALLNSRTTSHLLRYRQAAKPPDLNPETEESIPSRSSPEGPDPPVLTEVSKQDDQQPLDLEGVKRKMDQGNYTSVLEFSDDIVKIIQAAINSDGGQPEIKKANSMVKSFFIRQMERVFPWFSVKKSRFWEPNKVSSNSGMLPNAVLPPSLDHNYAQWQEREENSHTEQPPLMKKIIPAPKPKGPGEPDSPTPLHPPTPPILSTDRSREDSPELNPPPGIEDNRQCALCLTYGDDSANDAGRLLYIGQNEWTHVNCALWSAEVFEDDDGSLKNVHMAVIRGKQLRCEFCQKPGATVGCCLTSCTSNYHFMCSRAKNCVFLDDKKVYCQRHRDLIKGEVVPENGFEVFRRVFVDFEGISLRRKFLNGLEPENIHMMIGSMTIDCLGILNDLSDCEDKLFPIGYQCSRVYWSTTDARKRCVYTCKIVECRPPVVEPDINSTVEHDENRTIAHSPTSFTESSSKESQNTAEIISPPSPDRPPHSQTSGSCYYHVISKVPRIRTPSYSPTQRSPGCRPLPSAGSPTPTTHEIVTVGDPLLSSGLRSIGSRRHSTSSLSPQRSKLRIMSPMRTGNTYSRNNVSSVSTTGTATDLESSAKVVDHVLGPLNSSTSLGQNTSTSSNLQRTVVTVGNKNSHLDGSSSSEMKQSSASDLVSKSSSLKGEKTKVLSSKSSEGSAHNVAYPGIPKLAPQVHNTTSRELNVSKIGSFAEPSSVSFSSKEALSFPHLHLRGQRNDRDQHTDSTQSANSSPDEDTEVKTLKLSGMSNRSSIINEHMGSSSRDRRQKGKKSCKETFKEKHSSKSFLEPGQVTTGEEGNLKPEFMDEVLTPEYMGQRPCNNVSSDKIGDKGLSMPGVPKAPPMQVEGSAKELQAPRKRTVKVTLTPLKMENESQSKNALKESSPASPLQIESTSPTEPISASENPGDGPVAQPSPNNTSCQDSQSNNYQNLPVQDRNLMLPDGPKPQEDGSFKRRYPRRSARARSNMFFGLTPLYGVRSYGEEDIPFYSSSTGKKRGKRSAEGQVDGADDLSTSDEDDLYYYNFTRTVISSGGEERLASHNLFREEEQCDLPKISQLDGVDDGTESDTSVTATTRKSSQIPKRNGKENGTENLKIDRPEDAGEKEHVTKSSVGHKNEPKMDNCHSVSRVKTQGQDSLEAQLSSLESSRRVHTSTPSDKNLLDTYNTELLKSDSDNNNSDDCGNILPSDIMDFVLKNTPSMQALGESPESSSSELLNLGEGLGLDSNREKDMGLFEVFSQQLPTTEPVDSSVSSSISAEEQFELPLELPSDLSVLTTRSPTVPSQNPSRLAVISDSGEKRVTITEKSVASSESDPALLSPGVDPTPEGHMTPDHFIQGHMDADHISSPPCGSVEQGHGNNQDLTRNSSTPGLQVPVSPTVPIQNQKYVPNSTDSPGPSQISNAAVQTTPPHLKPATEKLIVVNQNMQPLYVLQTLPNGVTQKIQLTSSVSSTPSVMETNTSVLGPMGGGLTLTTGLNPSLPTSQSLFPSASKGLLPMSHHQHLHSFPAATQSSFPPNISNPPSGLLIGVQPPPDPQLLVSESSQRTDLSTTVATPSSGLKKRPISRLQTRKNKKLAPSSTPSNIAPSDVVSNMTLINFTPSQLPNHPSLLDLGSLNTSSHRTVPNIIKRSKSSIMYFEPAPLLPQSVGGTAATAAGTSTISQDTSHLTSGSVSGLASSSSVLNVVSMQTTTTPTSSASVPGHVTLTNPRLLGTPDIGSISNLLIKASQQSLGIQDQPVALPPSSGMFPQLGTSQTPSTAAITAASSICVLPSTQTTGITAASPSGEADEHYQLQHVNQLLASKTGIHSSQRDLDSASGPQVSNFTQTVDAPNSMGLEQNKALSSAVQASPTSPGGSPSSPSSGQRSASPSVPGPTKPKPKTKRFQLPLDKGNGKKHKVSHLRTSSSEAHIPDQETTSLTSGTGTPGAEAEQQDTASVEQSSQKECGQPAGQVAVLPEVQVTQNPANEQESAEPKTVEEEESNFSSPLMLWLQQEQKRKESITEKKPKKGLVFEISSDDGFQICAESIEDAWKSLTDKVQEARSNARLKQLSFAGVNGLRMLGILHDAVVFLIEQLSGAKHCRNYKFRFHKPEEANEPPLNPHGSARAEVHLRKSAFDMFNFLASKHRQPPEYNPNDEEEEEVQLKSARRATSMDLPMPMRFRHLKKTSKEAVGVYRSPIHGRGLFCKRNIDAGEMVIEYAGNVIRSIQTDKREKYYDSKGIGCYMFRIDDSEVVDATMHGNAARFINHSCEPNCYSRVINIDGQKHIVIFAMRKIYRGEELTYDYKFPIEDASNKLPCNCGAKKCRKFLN
Description: qHTS Assay for Inhibitors Targeting the Menin-MLL Interaction in MLL Related Leukemias NIH Chemical Genomics Center [NCGC] NIH Molecular Libraries Probe Centers Network [MLPCN] MLPCN Grant: MH084875-01A1 Assay Submitter (PI): Jolanta Grembecka, Tomasz Cierpicki, University of Virginia Translocations of the MLL (Mixed Lineage Leukemia) gene are frequently found in human leukemias affecting both children and adults. Fusion of MLL to one of more than 60 genes results in generation of oncogenic proteins upregulating Hox genes, which are vital to blood cell development. Patients harboring fusion of the MLL gene suffer from aggressive leukemias and respond poorly to available therapies. All of the oncogenic fusion proteins have a preserved N-terminal fragment of MLL that has been identified to interact with menin. It has been recently discovered that association with menin is critical to the leukemogenic activity of the MLL fusion oncoproteins. Selective targeting of the menin-MLL interaction could provide an attractive therapeutic approach to develop novel drugs for MLL-related leukemias. Small molecules blocking the menin-MLL interaction should reverse the oncogenic potential of MLL fusion proteins. We have developed and optimized a fluorescence polarization-based assay for the identification of Menin-MLL inhibitors. The assay was run employing two different MLL-derived peptides. The present assay uses a 12 amino acid peptide labeled with fluorescein at its N-terminus. This peptide consists of the menin high affinity binding motif from MLL and is potently bound by menin. Another peptide with a mutated sequence, labeled with Texas Red, was used in parallel as a less stringent screen for inhibitors. The present assay was run to characterize initial structure activity relationships.
The Menin protein, the MLL-wild type (w.t.) derived peptide (N-terminal 12 amino acids), the MLL-derived peptide labeled with Texas Red and the MLL-w.t. peptide labeled with Fluorescein were kindly supplied by laboratory of Dr. Jolanta Grembecka, University of Virginia. All protein and peptide solutions were stored in single use aliquots at -80C. The Eu3+ Cyrptate-conjugated mouse monoclonal antibody anti-6 Histidine (Eu3+-AB) and the Streptavidin-XL665 conjugate (XL665) were purchased from Cisbio International (Bedford, MA). All antibody and XL665 conjugate solution stocks were stored in single use aliquots at -20C. The Buffer components for all assays were purchased from Sigma-Aldrich (St. Louis, MO) and Invitrogen (Carlsbad, CA). FP Assay Reagents: 1. FP reaction buffer: 50 mM Tris-HCl pH 7.5, 50 mM NaCl, 1mM DTT. Before use, 0.05% BSA is added. 2. Menin protein, MLL-w.t. labeled with fluorescein, MLL-mutant peptide labeled with texas red. Stored in singe use aliquots at -80C. 3. MLL-w.t. unlabeled peptide as positive control: 10 uM final in FP buffer. FP Assay Procedure: 1. Prepare Menin at 200 nM, MLL-w.t.-fluorescein at 25 nM, and MLL-mutant-texas red at 50 nM mixture in FP buffer. 2. Prepare Menin at 200 nM, MLL-w.t.-fluorescein at 25 nM, MLL-mutant-texas red at 50 nM, and 10 uM MLL-w.t. unlabeled mixture in FP buffer. 3. Prepare MLL-w.t.-fluorescein at 25 nM and MLL-mutant-texas red at 50 nM mixture in FP buffer. 3. Dispense 4 ul per well of reagent in step 1 in columns 2, 4 - 48 in a black 1536 well plate, dispense 4 ul per well of reagents from steps 2 and 3 in columns 1 and 3 respectively. Incubate plate at ambient for 15 minutes. 4. Transfer 23 nl per well of compound to plate and incubate at ambient for 1 hr. 5. Read fluorescence polarization for each label using the PerkinElmer Envision. Envision protocol for fluorescein: FITC FP Dual Enh Mirror, Excitation filter 480, Emission filter (1) P-pol 535, Emission filter (2) S-pol 535 Envision protocol for texas red: FP Dual Enh Mirror, Excitation filter 555, Emission filter (1) P-pol 632, Emission filter (2) S-pol 632

Question: Which Potency does the source give for `OC(c1ccccc1)(c1ccccc1)C1CCN(CCCOc2ccc(C(F)(F)F)cc2)CC1` here?
Answer: The Potency was 52 µM (active).

Question: With `NCc1ccc(OCCCN2CCC(C(O)(c3ccccc3)c3ccccc3)CC2)cc1` as the compound, how does the Potency read?
Answer: The Potency was 7.6 µM (active).

Question: For `OC(c1ccccc1)(c1ccccc1)C1CCN(CCCOc2ccc(-n3ccnn3)cc2)CC1`, which Potency is on record?
Answer: Its Potency is 29 µM (active).

Question: How did the Potency turn out when `COc1ccccc1C(=O)Nc1ccnn1C1CCN(CC2CCCCC2)CC1` was run?
Answer: The Potency was 42 µM (active).

Question: With `FC(F)(F)Oc1ccc(OCCCN2CCC(=C(c3ccccc3)c3ccccc3)CC2)cc1` as the compound, how does the outcome read?
Answer: The outcome was “inactive; no saturation, 12%inh at 2mm”.

Question: `CC(C)(C(=O)O)c1ccc(C(O)CCCN2CCC(C(O)(c3ccccc3)c3ccccc3)CC2)cc1` (centres undefined) was tested. Which outcome did it give?
Answer: The outcome was “inactive; no activity up to 2 mm”.

Question: With `N#Cc1ccc(OCCCN2CCC(C(O)(c3ccccc3)C(F)(F)F)CC2)cc1` (centres undefined) as the compound, how does the Potency read?
Answer: Its Potency is 31 µM (active).

Question: How did the outcome turn out when `OC(c1ccccc1)(c1ccccc1)C1CCN(CCCOc2ccc(-c3nn[nH]n3)cc2)CC1` was run?
Answer: Its outcome is “inactive; interference with assay at higher dose, inactive up to 100 um”.

Question: How did the outcome turn out when `Cc1ccc(OCCCN2CCC(=C(c3ccccc3)c3ccccc3)CC2)cc1` was run?
Answer: The outcome was “inactive; no saturation, 25% inh at 2mm”.

Question: With `Nc1ccc(OCCCN2CCC(C(O)(c3ccccc3)c3ccccc3)CC2)cc1` as the compound, how does the Potency read?
Answer: Its Potency is 60.5 µM (active).

Question: For `[N-]=[N+]=Nc1ccc(OCCCN2CCC(C(O)(c3ccccc3)c3ccccc3)CC2)cc1`, which Potency is on record?
Answer: Its Potency is 58 µM (active).

Question: With `N#Cc1ccc(COCCN2CCC(C(O)(c3ccccc3)c3ccccc3)CC2)cc1` as the compound, how does the outcome read?
Answer: The outcome was “inactive; no saturation, 50% inh at 1mm”.

Question: For `FC(F)(F)Oc1ccc(OCCCN2CCC(C(c3ccccc3)c3ccccc3)CC2)cc1`, which outcome is on record?
Answer: The outcome was “inactive; no saturation, 12%inh at 2mm”.

Question: With `c1ccc(OCCCN2CCC(=C(c3ccccc3)c3ccccc3)CC2)cc1` as the compound, how does the outcome read?
Answer: The outcome was “inactive; no saturation, 42% inh at 2mm”.

Question: For `FC(F)(F)c1ccc(OCCCN2CCC(=C(c3ccccc3)c3ccccc3)CC2)cc1`, which outcome is on record?
Answer: Its outcome is “inactive; no saturation, 25% inh at 2mm”.

Question: How did the Potency turn out when `N#Cc1ccc(OCCCN2CCC(C(O)(c3ccccc3)c3ccccc3)CC2)cc1F` was run?
Answer: The Potency was 26.5 µM (active).

Question: For `CC(C)c1ccc(OCCCN2CCC(=C(c3ccccc3)c3ccccc3)CC2)cc1`, which outcome is on record?
Answer: The outcome was “inactive; no saturation, 15% inh at 1mm”.

Question: How did the outcome turn out when `O=C(O)c1ccc(OCCCN2CCC(C(O)(c3ccccc3)c3ccccc3)CC2)cc1` was run?
Answer: Its outcome is “inactive; no saturation, 34% inh. at 1mm”.

Question: `FC(F)(F)c1ccc(OCCCN2CCC(C(c3ccccc3)c3ccccc3)CC2)cc1` was tested. Which outcome did it give?
Answer: The outcome was “inactive; no saturation, 36% inh at 2mm”.
